Assay [1] deals with Lysosomal acid glucosylceramidase (Homo sapiens) (UniProt P04062). Put plainly: Glucocerebrosidase-p2 (AID 348; in the data active = potency below about 10 µM; also: potency is read from the fitted curve at half-maximal effect). As to conditions: purified GBA, blue fluorogenic substrate, 40 min. In outline: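 Compounds titrated from 0.6 nM upwards against 0.2 nM enzyme in pH 5.9 citric acid/KH2PO4, taurocholate, tween-20; blue fluorogenic substrate 80 uM, 40 min room temperature, stopped and read Ex 365/Em 440 for AC50.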

A short description of assay [2]: AP1 Signaling Pathway (AID 357). Also: % is scaled to controls: 0 for no effect and ±100 for the full control effect. As to conditions: ME-180 AP-1-bla reporter, EGF-induced, beta-lactamase ratio, 5 h; at 7.69 µM (top of the series) unless noted. The procedure, abridged: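 AP-1-bla ME-180 cells with beta-lactamase reporter under AP-1 response element, stimulated with EC50 EGF; compounds titrated, 5 hours at 37 degrees Celsius. CCF4 read at 460/530 nm ratio; positive and negative modulators judged by AC50.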

Assay [3] concerns the target Cytochrome P450 1A2 (Homo sapiens) (UniProt P05177). Briefly: p450-cyp1a2 (AID 410; calls by dose curve; also: potency is read from the fitted curve at half-maximal effect;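 as to activity change, negative = inhibition: -100% = full effect of reference inhibitor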). As to conditions: recombinant CYP1A2, luciferin-ME demethylation, luminescence; series mostly up to 57 µM. In outline: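 Inhibition was calculated relative to 57 uM furafylline (full inhibition). The reaction used human CYP1A2 at 20nM with Luciferin-ME at its Km, 100uM, driven by an NADPH-regenerating system for 60 min at room temperature.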

A short description of assay [4]: NFAT Signaling Pathway (AID 444).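 Also: carbachol stimulus at about its EC50 of 1 µM final; % is scaled to controls: 0 for no effect and ±100 for the full control effect.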 To be noted: Jurkat NFAT-bla M1, carbachol, beta-lactamase ratio, 5 h; at 7.69 µM (top of the series) unless noted. In outline:
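Read-out: CCF4 FRET ratio (460 nm/530 nm) after 1 h RT dye loading, used for %activity and AC50 from titration series. Cells: Jurkat NFAT-β-lactamase/M1 line, treated with compound plus 1 uM carbachol for 5 h, 37 °C.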

The nature of assay [5]: Stat Signaling Pathway (AID 446).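 Also: ME-180 cervical cancer cells given 40 pM IL-6 alongside compound; SIE-controlled beta-lactamase reporter measured as 460/530 nm FRET emission ratio; % is scaled to controls: 0 for no effect and ±100 for the full control effect.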 As to conditions: ME-180 (cervical carcinoma) SIE beta-lactamase reporter, IL-6 stimulated, 5 h; at 7.69 µM (top of the series) unless noted. The procedure, abridged: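 IL-6/STAT signaling read in ME-180 cells via an SIE beta-lactamase reporter. Stimulus was 40 pM IL-6 (its AC50) for 5 hrs, so both activation and inhibition register.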
In assay [6] the target is Glucocorticoid receptor (Homo sapiens) (UniProt P04150). Put plainly: GR-EFC Redistribution (AID 451; calls by dose curve; also: potency is read from the fitted curve at half-maximal effect). As to conditions: CHO-K1 GR-EFC translocation, beta-gal luminescence, 2 h. In outline: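 Translocation of GR-ED fusion to nuclear EA restores b-gal, read by luminescence after 1 h room-temperature detection. Engineered CHO-K1 biosensor cells, 1,000/well, exposed 2 h at 37 C to titrations up to 46 uM final.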

The target in assay [7] is Mitogen-activated protein kinase 10 (Mus musculus) (UniProt Q61831). Put plainly: JNK3 AlphaScreen Assay (AID 530).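 Also: kinase came from lysate of stimulated human HepG2 cells; signal reports phosphorylation of biotinylated GST-cJun 1-79 at Ser73 with 10 µM ATP; % is scaled to controls: 0 for no effect and ±100 for the full control effect.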 As to conditions: JNK3 lysate, c-Jun phosphorylation; series mostly up to 57.1 µM. In outline:
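Room-temperature AlphaScreen kinase assay; pre-activated HepG2 lysate as JNK3 source, biotin-GST-cJun(1-79) substrate, 10 uM ATP, compound 15 min preincubation.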

A short description of assay [8]: qHTS Assay for Lipid Storage Modulators (AID 1519; calls by dose curve). To be noted: Drosophila S3 cells, BODIPY lipid droplet/cell ratio, laser cytometry, cells loaded with oleic acid; for activity change, negative = inhibition: at 57.5 µM (top of the series). In outline:
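Cells seeded at 5,000 per well were treated with compounds over a concentration series and loaded with oleic acid (400 uM, as added). Lipid droplet fluorescence (488 nm excitation, 500-530 nm channel) was read by laser-scanning cytometry and normalized to 20 uM Triacsin C.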

Assay [9] addresses 3',5'-cyclic-AMP phosphodiesterase 4B (Homo sapiens) (UniProt Q07343). Briefly: qHTS Assay for Inhibitors of PDE-IV (AID 607; active = well fitted activation curve with a large enough effect in the main read-out, with a control signal flat, not every such curve was filed as active; also: % of control where 0% means no effect). To be noted: HEK293 ACTOne CNG channel cells, membrane potential fluorescence; series mostly up to 22.9 µM. In outline:
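Live HEK293 cells with a modified cyclic nucleotide-gated (CNG) channel report intracellular cAMP via membrane-potential dye fluorescence (ex 535/em 590 nm). Endogenous PDE-IV was targeted. Compounds were tested at up to 22.9 uM final; RO 20-1724 100 uM served as control.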

For assay [10], the target named is Glucocorticoid receptor (Homo sapiens) (UniProt P04150). Briefly: GR-GFP Redistribution (AID 450;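 active = compounds whose dose series gives a full or clear partial fitted curve of increased nuclear translocation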; also: potency is read from the fitted curve at half-maximal effect). As to conditions: U2OS GR-GFP nuclear translocation, laser cytometry, 2 h.
The target in assay [11] is Cytochrome P450 3A4 (Homo sapiens) (UniProt P08684). Briefly: qHTS Assay for Activators of Cytochrome P450 3A4 (AID 885; active = well fitted curve in the direction sought with a large enough effect; an effect the other way counts as inactive or inconclusive; also: nearly all actives have a fitted effect of over 65% in size). As to conditions: recombinant CYP3A4, Luciferin-PPXE luminescence, 60 min; series mostly up to 57.1 µM. In outline:
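Quantitative HTS format: compounds preincubated with 20nM human CYP3A4 and Luciferin-PPXE substrate at KM, reaction started by NADPH regeneration, stopped after 60 min, luciferase luminescence read 20 min later.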

Assay [12] addresses Cytochrome P450 2D6 (Homo sapiens) (UniProt P10635). Briefly: qHTS Assay for Inhibitors and Substrates of Cytochrome P450 2D6 (AID 891; active = well fitted curve in the direction sought with a large enough effect; an effect the other way counts as inactive or inconclusive; also: potency is read from the fitted curve at half-maximal effect; nearly all actives have a fitted effect of over 60% in size). To be noted: recombinant CYP2D6, luciferin-ME EGE luminescence; series mostly up to 57.1 µM. The procedure, abridged:
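Human CYP2D6 (5 nM) with 30 uM Luciferin-ME EGE (at Km) in 100 mM KPO4, compound preincubated 10 min, then NADPH regeneration system for 60 min at room temperature. Luciferin read by luminescence; normalized to 1.43 uM quinidine.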

A short description of assay [13]: Confirmation and Secondary Assay for Modulators of Hemoglobin Beta Chain Splicing at IVS2 654 locus (AID 910; active = well fitted curve in the direction sought with a large enough effect; an effect the other way counts as inactive or inconclusive;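 also: HeLa cells stably carrying EGFP split by mutant beta-globin IVS2-654 intron; per-well total GFP intensity by laser scanning cytometry after 2-day treatment; % of control where 0% means no effect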). To be noted: HeLa EGFP-654 splicing reporter, GFP fluorescence, 48 h; series mostly up to 38.3 µM. The procedure, abridged:
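Readout: per-well total peak green fluorescence (488 nm ex, 500–520 nm em) from objects 5–250 µm, reflecting correct splicing of an EGFP-654 reporter. Compounds were applied for 2 days at 37 °C to overnight-plated HeLa EGFP-654 cells; controls were DMSO and 500 nM IVS2-654 PNA.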

A short description of assay [14]: Confirmation and Secondary Assay for Modulators of Hemoglobin Beta Chain Splicing at IVS2 705 locus (AID 930; active = well fitted curve in the direction sought with a large enough effect; an effect the other way counts as inactive or inconclusive;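 also: HeLa cells stably expressing the EGFP-705 splicing reporter; GFP fluorescence per well restored by corrected splicing of the IVS2-705 intron in EGFP; % of control where 0% means no effect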). As to conditions: HeLa EGFP-705 splicing reporter, GFP fluorescence, 48 h; series mostly up to 38.3 µM. In outline: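 HeLa EGFP-705 reporter; 500 cells/well, o/n 37C 5% CO2; cpd 2 d; 488 ex/500-520 em laser scan; total peak GFP intensity/well. Ref: 500 nM […] antisense PNA.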

The target of assay [15] is Ubiquitin carboxyl-terminal hydrolase 1 (Homo sapiens) (UniProt O94782). Put plainly: Inhibitors of USP1/UAF1: Pilot qHTS (AID 504865; active = well fitted curve in the direction sought with a large enough effect; an effect the other way counts as inactive or inconclusive;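 also: rhodamine fluorescence freed from ubiquitin-rhodamine substrate followed over time; top concentration of the series differs between compounds; % is scaled to controls: 0 for no effect and ±100 for the full control effect; nearly all actives have a fitted effect of over 35% in size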). To be noted: purified USP1/UAF1, Ub-rhodamine cleavage fluorescence; series mostly up to 54.9 µM. The procedure, abridged:
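Kinetic fluorescence assay: 1nM USP1/UAF1, 15 min compound preincubation, then 150nM Ub-Rho; 480/540 nm.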

Setting [16] is: measured here: cell count channel max response.
Setting [17] is: measured here: lipid channel max response.

Results filed as inconclusive are left out. Active and inactive are the calls of the source. Unless noted, calls follow the shape of the dose curve; as a rule, active = well fitted curve in either direction with a large enough effect (not every such curve was filed as active); inconclusive = small, poorly fitted or top-dose-only effect, or another doubt; inactive = flat fitted curve, though single readings scatter.

Sequence of Glucocorticoid receptor (Homo sapiens) (P04150 whole entry, looked up, the tested form may be a part): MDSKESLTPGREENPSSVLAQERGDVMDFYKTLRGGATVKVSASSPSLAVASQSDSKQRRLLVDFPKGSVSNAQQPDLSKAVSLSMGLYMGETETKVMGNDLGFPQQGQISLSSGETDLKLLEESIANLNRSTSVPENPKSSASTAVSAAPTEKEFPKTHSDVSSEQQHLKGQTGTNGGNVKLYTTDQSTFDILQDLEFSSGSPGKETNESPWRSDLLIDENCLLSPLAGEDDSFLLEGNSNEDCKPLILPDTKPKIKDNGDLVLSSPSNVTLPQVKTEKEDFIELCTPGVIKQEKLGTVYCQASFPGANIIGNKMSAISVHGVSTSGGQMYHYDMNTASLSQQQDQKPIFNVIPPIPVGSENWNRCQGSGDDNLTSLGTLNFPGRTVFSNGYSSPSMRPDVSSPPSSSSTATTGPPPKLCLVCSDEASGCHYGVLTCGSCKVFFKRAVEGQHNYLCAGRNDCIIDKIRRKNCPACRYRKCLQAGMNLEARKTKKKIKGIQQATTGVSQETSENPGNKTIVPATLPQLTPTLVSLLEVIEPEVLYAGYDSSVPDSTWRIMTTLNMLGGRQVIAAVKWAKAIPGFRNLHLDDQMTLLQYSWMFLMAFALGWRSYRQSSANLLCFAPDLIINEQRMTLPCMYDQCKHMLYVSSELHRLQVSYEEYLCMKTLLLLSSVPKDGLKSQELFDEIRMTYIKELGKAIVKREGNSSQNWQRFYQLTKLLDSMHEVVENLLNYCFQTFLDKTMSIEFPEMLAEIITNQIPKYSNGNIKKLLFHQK
Sequence of Lysosomal acid glucosylceramidase (Homo sapiens) (P04062 whole entry, looked up): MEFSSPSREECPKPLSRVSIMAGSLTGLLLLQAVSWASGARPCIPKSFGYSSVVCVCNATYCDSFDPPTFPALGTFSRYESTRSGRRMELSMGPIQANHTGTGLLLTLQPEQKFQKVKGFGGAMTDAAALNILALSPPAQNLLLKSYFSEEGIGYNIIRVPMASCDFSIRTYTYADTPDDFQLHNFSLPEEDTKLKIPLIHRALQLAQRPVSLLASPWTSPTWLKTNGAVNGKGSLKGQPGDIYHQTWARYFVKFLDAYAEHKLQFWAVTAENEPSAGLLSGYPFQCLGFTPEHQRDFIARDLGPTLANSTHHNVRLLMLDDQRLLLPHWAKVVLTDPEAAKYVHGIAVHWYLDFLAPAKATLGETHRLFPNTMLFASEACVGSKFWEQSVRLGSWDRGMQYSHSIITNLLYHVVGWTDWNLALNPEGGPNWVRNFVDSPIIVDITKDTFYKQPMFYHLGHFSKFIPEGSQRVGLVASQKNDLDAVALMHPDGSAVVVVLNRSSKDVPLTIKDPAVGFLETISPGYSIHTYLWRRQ
Sequence of 3',5'-cyclic-AMP phosphodiesterase 4B (Homo sapiens) (Q07343 whole entry, looked up): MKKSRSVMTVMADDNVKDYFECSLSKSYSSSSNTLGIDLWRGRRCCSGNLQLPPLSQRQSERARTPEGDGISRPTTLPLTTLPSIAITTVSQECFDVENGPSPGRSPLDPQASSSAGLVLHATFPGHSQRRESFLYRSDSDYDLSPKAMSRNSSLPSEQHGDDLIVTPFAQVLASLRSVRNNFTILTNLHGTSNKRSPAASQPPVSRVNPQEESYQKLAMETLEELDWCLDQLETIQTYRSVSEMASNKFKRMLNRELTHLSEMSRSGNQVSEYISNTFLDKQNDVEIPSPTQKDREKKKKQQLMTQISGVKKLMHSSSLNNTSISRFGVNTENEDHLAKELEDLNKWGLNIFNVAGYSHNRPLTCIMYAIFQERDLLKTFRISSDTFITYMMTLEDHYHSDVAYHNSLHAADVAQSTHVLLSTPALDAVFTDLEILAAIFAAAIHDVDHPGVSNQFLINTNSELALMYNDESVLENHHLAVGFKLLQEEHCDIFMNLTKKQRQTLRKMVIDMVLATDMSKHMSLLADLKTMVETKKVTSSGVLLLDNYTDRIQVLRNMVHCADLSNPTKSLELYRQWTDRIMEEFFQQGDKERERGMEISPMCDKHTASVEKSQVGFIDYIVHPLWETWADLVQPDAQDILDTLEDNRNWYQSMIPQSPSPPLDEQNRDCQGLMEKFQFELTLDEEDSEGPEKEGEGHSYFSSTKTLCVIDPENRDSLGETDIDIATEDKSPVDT
Sequence of Cytochrome P450 3A4 (Homo sapiens) (P08684 whole entry, looked up): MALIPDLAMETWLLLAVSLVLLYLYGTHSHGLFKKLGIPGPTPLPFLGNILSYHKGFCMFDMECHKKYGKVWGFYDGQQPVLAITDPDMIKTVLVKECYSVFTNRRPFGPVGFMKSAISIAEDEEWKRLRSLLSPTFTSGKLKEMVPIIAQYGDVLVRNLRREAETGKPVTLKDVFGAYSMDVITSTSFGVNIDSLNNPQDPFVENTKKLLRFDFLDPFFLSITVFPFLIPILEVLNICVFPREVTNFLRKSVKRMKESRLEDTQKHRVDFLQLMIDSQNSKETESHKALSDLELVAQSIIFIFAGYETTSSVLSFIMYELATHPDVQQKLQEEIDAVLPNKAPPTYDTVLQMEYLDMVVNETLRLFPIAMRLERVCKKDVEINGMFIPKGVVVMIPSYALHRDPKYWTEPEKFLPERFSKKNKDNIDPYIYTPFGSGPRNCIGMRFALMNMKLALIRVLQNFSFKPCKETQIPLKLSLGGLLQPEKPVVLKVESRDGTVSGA
Sequence of Cytochrome P450 1A2 (Homo sapiens) (P05177 whole entry, looked up): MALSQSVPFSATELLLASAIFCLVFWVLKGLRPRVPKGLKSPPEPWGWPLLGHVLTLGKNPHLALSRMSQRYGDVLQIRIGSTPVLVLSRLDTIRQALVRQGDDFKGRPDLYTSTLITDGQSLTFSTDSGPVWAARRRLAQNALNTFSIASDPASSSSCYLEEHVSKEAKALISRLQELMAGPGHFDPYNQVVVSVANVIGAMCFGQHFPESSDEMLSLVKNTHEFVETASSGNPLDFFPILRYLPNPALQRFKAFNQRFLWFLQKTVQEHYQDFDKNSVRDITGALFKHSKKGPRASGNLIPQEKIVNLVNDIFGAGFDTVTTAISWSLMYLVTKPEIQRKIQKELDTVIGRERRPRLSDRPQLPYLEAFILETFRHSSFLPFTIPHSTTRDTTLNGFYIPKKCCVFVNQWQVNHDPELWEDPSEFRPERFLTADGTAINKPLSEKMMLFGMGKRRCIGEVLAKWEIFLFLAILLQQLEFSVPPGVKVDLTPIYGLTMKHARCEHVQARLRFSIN
Sequence of Ubiquitin carboxyl-terminal hydrolase 1 (Homo sapiens) (O94782 whole entry, looked up): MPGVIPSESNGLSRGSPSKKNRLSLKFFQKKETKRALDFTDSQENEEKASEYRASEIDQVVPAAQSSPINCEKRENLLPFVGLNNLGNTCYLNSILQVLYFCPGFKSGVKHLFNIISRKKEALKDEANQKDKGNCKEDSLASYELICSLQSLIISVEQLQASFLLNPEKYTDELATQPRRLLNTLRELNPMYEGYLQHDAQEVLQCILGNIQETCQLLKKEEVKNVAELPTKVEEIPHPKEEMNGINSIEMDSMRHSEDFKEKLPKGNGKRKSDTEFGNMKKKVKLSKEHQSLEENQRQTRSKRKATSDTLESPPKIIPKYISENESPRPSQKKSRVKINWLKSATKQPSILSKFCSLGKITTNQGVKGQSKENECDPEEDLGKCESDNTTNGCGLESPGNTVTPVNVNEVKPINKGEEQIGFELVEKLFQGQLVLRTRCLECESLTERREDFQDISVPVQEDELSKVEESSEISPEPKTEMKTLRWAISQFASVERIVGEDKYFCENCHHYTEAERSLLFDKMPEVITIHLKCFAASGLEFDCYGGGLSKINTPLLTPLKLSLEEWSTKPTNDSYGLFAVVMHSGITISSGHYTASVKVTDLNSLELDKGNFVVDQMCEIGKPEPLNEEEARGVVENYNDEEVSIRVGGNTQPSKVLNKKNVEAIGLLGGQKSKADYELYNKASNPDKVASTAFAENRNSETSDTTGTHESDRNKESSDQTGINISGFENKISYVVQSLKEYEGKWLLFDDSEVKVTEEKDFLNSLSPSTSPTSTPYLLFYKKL
Sequence of Cytochrome P450 2D6 (Homo sapiens) (P10635 whole entry, looked up): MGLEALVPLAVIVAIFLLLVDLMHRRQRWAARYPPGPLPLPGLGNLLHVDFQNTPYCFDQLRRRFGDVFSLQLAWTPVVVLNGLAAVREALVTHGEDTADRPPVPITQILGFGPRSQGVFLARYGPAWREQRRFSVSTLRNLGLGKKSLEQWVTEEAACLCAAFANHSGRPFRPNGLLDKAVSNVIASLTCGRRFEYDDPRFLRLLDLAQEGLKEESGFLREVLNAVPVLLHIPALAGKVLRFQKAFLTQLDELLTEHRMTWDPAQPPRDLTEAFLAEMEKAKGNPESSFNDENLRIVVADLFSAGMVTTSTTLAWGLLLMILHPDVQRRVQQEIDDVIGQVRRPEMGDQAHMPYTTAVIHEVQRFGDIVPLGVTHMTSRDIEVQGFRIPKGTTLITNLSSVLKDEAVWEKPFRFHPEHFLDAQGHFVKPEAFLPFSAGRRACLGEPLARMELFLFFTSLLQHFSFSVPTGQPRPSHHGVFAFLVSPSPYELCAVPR

On to `Cn1cccc1C(=O)N1CCC2(CC1)CN(Cc1cc(C(F)(F)F)cc(C(F)(F)F)c1)C2`, for which the figures for the Potency in [1], in assay [3] and in [6] were > 11.4 µM (inactive), 10 µM (active) and > 46 µM (inactive), respectively. In addition, the results for the activity change, negative = inhibition in assay [2], in [4] and in assay [8] were -5.13% (inactive), 15.4% (inactive) and -8.03% (inactive), respectively. Further, the activity, negative = inhibition in [5] was -14.1% (inactive). The Potency result in [7] is “inactive”. Further, the max response was -0.271% in assay [8] (setting [16]) and -4.98% in assay [8] (setting [17]).

For the molecule `CC(C)NC(=O)N1CCC2(CC1)CCN(C(=O)c1cnccn1)CC2`, the Potency in assay [1] is > 11.4 µM (inactive); in [6] it was > 46 µM (inactive). Besides, the activity change, negative = inhibition in assay [2] was -0.14% (inactive); in assay [4] it was 7.26% (inactive); in [8], 0.356% (inactive). Also, the Potency entry in assay [3], in assay [7] and in [9] was “inactive” in each case. In addition, the activity, negative = inhibition in [5] was -2.84% (inactive). Also, the results for the max response in assay [8] (setting [16]) and in assay [8] (setting [17]) were 15.3% and 17.7%, respectively.

On to `COc1ccc(C(=O)N2CCC3(CCN(C(=O)Nc4cccc(F)c4)CC3)CC2)cc1`, for which the Potency in assay [1] is > 11.4 µM (inactive); in assay [6], > 46 µM (inactive). The activity change, negative = inhibition is -28.3% (inactive) in assay [2], 7.36% (inactive) in assay [4] and 6.16% (inactive) in assay [8]. In addition, the Potency entry in [3], in [7] and in assay [9] was “inactive” in each case. Also, the activity, negative = inhibition in [5] was -5.59% (inactive). The values for the max response in assay [8] (setting [16]) and in [8] (setting [17]) were 13.8% and 22%, respectively.

Turning to `CN(C)Cc1ccccc1-c1nc(N(C)Cc2ccco2)c2ccccc2n1`, the Potency in assay [1] was > 11.4 µM (inactive); in [3] it was 0.794 µM (active); in [10], > 46 µM (inactive); in [6], > 46 µM (inactive); in assay [12], 0.794 µM (active). Further, the activity change, negative = inhibition in [2] is 9.21% (inactive); in [4] it was -18.4% (inactive); in [8], 6.11% (inactive). Moreover, the activity, negative = inhibition in assay [5] was 3.87% (inactive). Also, the Potency entry in assay [7], in [11], in assay [13] and in assay [15] was “inactive” throughout. In assay [14], the result was inactive. For the same molecule, the max response is 17.4% in [8] (setting [16]) and 24.7% in assay [8] (setting [17]).

With `CN(C)Cc1ccccc1-c1ccc2ncnc(NCc3ccccc3)c2c1`, the Potency is > 11.4 µM (inactive) in assay [1], 15.8 µM (active) in assay [3], > 46 µM (inactive) in [6] and 7.94 µM (active) in assay [12]. The activity change, negative = inhibition in [2] was -7.49% (inactive); in assay [4] it was -27% (inactive); in assay [8], 5.57% (inactive). Further, the activity, negative = inhibition in assay [5] is 11.3% (inactive). The Potency entry in [7], in assay [11], in [13] and in [15] was “inactive” each time. In assay [14], the outcome was inactive. The max response in assay [8] (setting [16]) was 19.6%; in [8] (setting [17]) it was 25.6%.

With `CN(C)C(=O)c1ccc(-c2nc(N(C)C)c3ccccc3n2)cc1`, the Potency is > 11.4 µM (inactive) in [1], 10 µM (active) in assay [3], > 46 µM (inactive) in [10] and > 46 µM (inactive) in assay [6]. Moreover, the results for the activity change, negative = inhibition in assay [2], in [4] and in [8] were -11.7% (inactive), 16.5% (inactive) and 8.51% (inactive), respectively. The activity, negative = inhibition in assay [5] is 2.64% (inactive). In addition, the Potency result in [7], in [9], in [11], in [13] and in assay [15] was “inactive” in each case. For the same molecule, the molecule was classed as inactive in assay [14]. The max response was found to be 8.15% in assay [8] (setting [16]) and 13.9% in assay [8] (setting [17]).
